Out of some 2,100 compounds screened, about 770 (37%) were called active.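 The calls were made as follows: active = by-eye trace score of 1 for enhancers or -1 for inhibitors, so actives lie on both sides (some results past the limit were not filed as active); inactive = score 0, or 3 fluorescent, or 4 baseline rise.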 The list shows a part of the results.
Target: G protein-activated inward rectifier potassium channel 2 (Homo sapiens) + G protein-activated inward rectifier potassium channel 1 (Homo sapiens) (UniProt P48051+P48549)
Sequence (P48051 whole entry, looked up): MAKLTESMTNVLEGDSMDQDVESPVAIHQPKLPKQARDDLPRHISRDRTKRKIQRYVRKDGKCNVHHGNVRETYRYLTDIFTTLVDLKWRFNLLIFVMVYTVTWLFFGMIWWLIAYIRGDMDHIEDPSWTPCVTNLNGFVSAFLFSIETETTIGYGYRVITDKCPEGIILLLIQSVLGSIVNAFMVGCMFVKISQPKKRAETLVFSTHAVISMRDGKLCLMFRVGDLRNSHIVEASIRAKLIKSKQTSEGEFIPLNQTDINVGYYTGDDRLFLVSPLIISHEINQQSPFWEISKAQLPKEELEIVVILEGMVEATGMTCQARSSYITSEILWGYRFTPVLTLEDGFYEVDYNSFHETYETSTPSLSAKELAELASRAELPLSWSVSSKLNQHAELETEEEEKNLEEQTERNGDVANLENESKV
Sequence (P48549 whole entry, looked up): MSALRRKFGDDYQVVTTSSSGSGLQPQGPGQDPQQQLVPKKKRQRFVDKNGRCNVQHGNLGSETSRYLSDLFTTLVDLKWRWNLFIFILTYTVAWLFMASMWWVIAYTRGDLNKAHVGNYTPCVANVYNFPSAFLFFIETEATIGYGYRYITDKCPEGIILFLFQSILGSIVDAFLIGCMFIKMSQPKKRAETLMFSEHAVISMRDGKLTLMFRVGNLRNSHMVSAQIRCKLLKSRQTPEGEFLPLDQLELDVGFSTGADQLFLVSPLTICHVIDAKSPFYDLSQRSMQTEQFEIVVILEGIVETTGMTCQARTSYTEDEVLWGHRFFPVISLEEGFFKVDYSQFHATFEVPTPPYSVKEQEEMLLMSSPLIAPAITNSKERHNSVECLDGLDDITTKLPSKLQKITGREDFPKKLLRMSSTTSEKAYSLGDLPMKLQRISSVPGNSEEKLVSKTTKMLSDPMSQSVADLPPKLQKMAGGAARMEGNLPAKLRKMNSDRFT
Experiment: GIRK1/2 thallium flux modulators, retest, confirmation, cell-based, HEK293 rmGlu8/hGIRK1/2, FluoZin-2 (AID 623911)
Details: HEK293 rmGlu8/hGIRK1/2, thallium flux FluoZin-2; actives lie on both sides; glutamate co-added at its EC20 level

Manual score, active:
O=C(CC(=O)c1ccccc1O)c1ccc(F)cc1 1
Cc1cccc(C(=O)NNC(=O)C(=O)NC(C)(C)C)c1 1
CN(C)S(=O)(=O)N(CC(=O)Nc1ccc2ccccc2c1)c1ccccc1 1
COc1cccc(C(=O)Nc2nc(-c3ccccc3)c(-c3ccccc3)o2)c1 1
Oc1[nH]c2c(Cl)cc(Cl)cc2c1N=NC(=S)NCC1CCCO1 (configuration not stated) 1
O=C(NN=C(Cc1ccccc1)Cc1ccccc1)c1ccc(F)cc1 1
CCOC(=O)C1CCCN(c2ncnc3c2oc2ccccc23)C1 (configuration not stated) -1
CCOC(=O)N1CCN(C(=O)c2oc3ccc(S(=O)(=O)N4CC(C)CC(C)C4)cc3c2C)CC1 (configuration not stated) -1
CC1=NN(C(N)=S)C(=O)C1N=Nc1ccccc1C (configuration not stated) 1
CCCCc1cc(=O)oc2cc(C)cc(O)c12 -1
CCc1ccc(/C=C/C(=O)c2cc(Br)ccc(=O)c2O)cc1 1
Cc1ccc2c(Cl)cc(Cl)c(OCC(=O)NCc3ccco3)c2n1 1
CCCCOC(=S)NC(=O)c1sc2ccccc2c1Cl 1
O=C(/C=C/c1ccccc1)C1C(=O)c2ccccc2C1=O 1
C=CCn1c(O)c(N=NC(=O)OC(C)(C)C)c2ccccc21 1
COc1c(Cl)cc(Cl)cc1CNCCNCC(C)O (configuration not stated) 1
Cc1cccc(NC(=S)NNC(=O)c2sccc2C)c1 1
Cc1cc(Cl)ccc1OCC(=O)Nc1ccccc1N1CCOCC1 -1
Cc1ccccc1C(=O)NNC(=S)NC(=O)c1ccc(Cl)cc1Cl 1
Cc1cccc(C)c1NC(=S)NC(=O)c1ccccc1F 1
CCCCn1c(CN(Cc2ccccc2)Cc2ccccc2)nc2c1c(=O)n(C)c(=O)n2C -1
CCOC(=O)c1c(-c2ccccc2)csc1NC(=S)NC 1
O=C(Nc1nc(=O)c2ccccc2s1)c1ccc(Cl)cc1 1
CCCCCCCCCn1c2c(c(=N)c3c1CCC3)CCC2 -1
COc1cc(OC)c2nc(C)c3c(c2c1)N(c1ccc(O)cc1)CC3 -1
Cc1nn2c(NCCCN(C)C)c3c(nc2c1-c1ccccc1)CCC3 -1
COc1cccc(NC(=O)Cn2cc(C#N)c3ccccc32)c1 1
Cc1sc2c(c1C)CN(C1CC(C)(C)NC(C)(C)C1)CN2C(=O)c1ccco1 -1
Cc1ccccc1-c1nc(CS(=O)(=O)CC(=O)NCCCN2CCCC2)c(C)o1 -1
Cc1cccc(C(=O)NC(=S)NNC(=O)c2ccc(Cl)cc2)c1 1
Cc1nc(NCCc2ccc(S(N)(=O)=O)cc2)c2c(C)c(C)sc2n1 1
CCN1CCCC1CNC(=O)C1CCN(Cc2nc(-c3cccc(Br)c3)oc2C)CC1 (configuration not stated) -1
O=C(NC(=S)NNC(=O)c1cccs1)c1ccc(Br)o1 1

Manual score, inactive:
Cn1c(C(=O)OC(C(=O)NC2CCCCC2)c2ccncc2)cc2sccc21 (configuration not stated) 0
Cc1ccc(C(=O)CC(=O)c2cc(Cl)ccc2O)cc1 0
Cn1cccc1-c1nc2ccc(NC(=O)c3cccs3)cc2[nH]1 0
O=[n+]1c2c(n([O-])c3cc(F)c(N4CCCC4)cc31)CCC2 3
Nc1nc2n(n1)C(c1cccs1)CC(c1ccc(F)cc1)N2 (configuration not stated) 0
O=C(NNC(=O)c1cc(-c2ccccc2)n(-c2ccccc2)n1)c1cccc([N+](=O)[O-])c1 0
O=c1c2ccc(Cl)cc2[nH]c(=S)n1CCC1=CCCCC1 0
Nc1nc(Nc2ccccc2)nc(NCc2ccco2)c1[N+](=O)[O-] 0
C=COCCNC(=O)Nc1ccc(Cl)c(Cl)c1 0.5
CCCCNC(=S)N=Nc1c(O)n(Cc2ccccc2)c2ccccc12 0
CC(O)c1nc2ccccc2n1C1CCCCC1 (configuration not stated) 0
Nc1c(C(O)(C(F)(F)F)C(F)(F)F)ccc2ccccc12 0
Cc1ccc2cccc(NC(=S)NC(=O)c3ccn(C)n3)c2n1 0
Cc1ccc(NC2=NC(=S)N(CC#N)C23CCCCC3)cc1 0
Cc1cc2c(cc1C)C(=O)NC(C)(C)C2 0
Cc1cc(N2CCOCC2)n2nc(C)c(-c3ccccc3)c2n1 0
Cc1cccc2sc(NC(=O)Cn3cccc3)nc12 0
N#C/C(=C/c1ccc(N2CCOCC2)o1)c1nc2ccccc2[nH]1 3
CCc1nnc(NC(=O)CSc2nnc(C3CCCCC3)n2-c2cccc(Cl)c2)s1 0
C/C(=N\NC(=O)c1ccc(Cl)cc1)c1ccc(Br)s1 0.5
CCCCn1c(SCC(=O)/C(C#N)=C(\C)N)nc2ccccc2c1=O 0.5
CCCC1=C(C(=O)OCC)C(c2ccc(F)cc2)n2ncnc2N1 (configuration not stated) 0
COc1ccc(/C(C)=N/NC(=S)NCc2ccco2)cc1 0
COc1ccc(NC(=O)NC(C)c2ccncc2)cc1OC (configuration not stated) 0
CCCCC(=O)N1CCCC(c2nc3c(nnn3Cc3cc(C)ccc3C)c(=O)[nH]2)C1 (configuration not stated) 0
CCCCn1c(=O)[nH]c2nc3cc(N)ccc3nc2c1=O 3
CCN(CC)c1nc(C)nc2c1cnn2CCc1ccccc1 0
CCOC(=O)C1=C(C)OC(N)=C(C#N)C1c1cncc(-c2ccc(F)cc2)c1 (configuration not stated) -0.5
COc1ccc(OC)c(C2C(C(=O)c3cccs3)=C(O)C(=O)N2c2cc(C)on2)c1 (configuration not stated) 0
CCCCN(CCCC)c1nc2ccccc2nc1C(C#N)C(=O)NCCCOC (configuration not stated) 3
N#C/C(=C\c1ccc(N2CCOCC2)o1)c1nc2ccccc2[nH]1 3
Cc1ccccc1Cn1cc(NC(=O)c2nc3ncccn3n2)cn1 0
Cc1ccc2c(c1)N(CC(=O)N(Cc1ccccn1)Cc1ccco1)C(=O)C(C(C)C)O2 (configuration not stated) -0.5
CC(/C=N/n1c(-c2ccccc2)n[nH]c1=S)=C\c1ccco1 0
COc1ccc2nc(N=Nc3ccc(O)c4ccccc34)sc2c1 0
CCOC(=O)CSC1=C(C#N)C(=O)NC(c2ccc(OC)c(OC)c2)S1 (configuration not stated) 0
CCOC(=O)c1cccc(NC(=O)CSc2nnc(-c3cccnc3)n2C)c1 0
O=C(Nc1ccc(OCC(=O)N2CCC(Cc3ccccc3)CC2)cc1)c1ccco1 0
CCN(C#N)c1nc(NC(C)C)nc(NC(C)C)n1 0
O=C(CSc1nc2ccc(Cl)cc2[nH]1)Nc1ccc2c(c1)CCC2 0
CCn1c(O)c(N=NC2=NC(=O)CS2)c2cc(C)ccc21 0
Cc1cc(C)nc(N2CCCC(C(=O)NCCc3ccc(F)cc3)C2)n1 (configuration not stated) 0
Cc1cccc(NC(=O)NC(=S)NC(=O)c2ccccc2)c1 0
CC1CCN(c2ccccc2NC(=S)NC(=O)c2ccco2)CC1 0
Oc1oc(-c2cccc3ccccc23)nc1/C=N/c1nccs1 0
Oc1ccccc1CNc1ccc(Br)cn1 0
CCOC(=O)Cn1c(=O)oc2cc(S(=O)(=O)NCCCc3ccccc3)ccc21 0
C=C(C)C1CC=C(C)/C(=N/NC(=O)COc2ccc(C)cc2)C1 (configuration not stated) 0
O=C(NNC(=S)Nc1ccccc1)c1cccc(Br)c1 0
CCCCn1nnc(NC(=S)NC(=O)c2ccc(-c3cccc(Cl)c3Cl)o2)n1 0.5
CCCCn1c(-c2csc3c2CCC(C)C3)n[nH]c1=S (configuration not stated) 0
O=c1c2c3c(sc2nc2n1CCCCC2)CCCCC3 0
Cc1cc(O)c(C(C[N+](=O)[O-])c2ccc(Cl)cc2Cl)c(=O)o1 (configuration not stated) 0
Clc1ccc2[nH]c3c(NCC4CCCO4)ncnc3c2c1 (configuration not stated) 0
Cc1ccc(OC(=S)Nc2ccccc2)c(C)c1 0
CC(C)C(=O)Nc1nnn(C)n1 0
O=C(Nc1nncs1)c1ccccc1NS(=O)(=O)c1cccs1 0
O=C(Cc1ccccc1)NC(=S)Nc1cccc(C(F)(F)F)c1 0
CCC(CC)c1nnc(NC(=O)C2COc3ccccc3O2)s1 (configuration not stated) 0
O=C(Nc1ccc(F)cc1)c1cccnc1N1CCOCC1 0
FC(F)(F)c1cccc(N2CCN(C(=S)NC3CCCCC3)CC2)c1 0
COC(=O)c1ccc(NC(=O)CSc2nnc(COc3ccccc3)n2C)cc1 3
COc1cccc(CNCCNC(=O)c2ccco2)c1OC 0
Cc1ccc(C)c(N2CCN(C(=O)CCCOc3cc(=O)n(C)c4ccccc34)CC2)c1 0
Cc1cccc(-n2c(O)c(/C=N/NC(=O)c3ccccc3Cl)c3ccccc3c2=O)n1 0
CCOC(=O)C1=C(c2ccccc2)NC(SC)=C(C#N)C1c1ccco1 (configuration not stated) 0
CC1=C(C)C(c2ccccc2)NC(=S)N1 (configuration not stated) 0
CC/C(=N\NC(=S)Nc1ccc(OC)cc1)c1ccc(OC(F)F)cc1 0
O=c1c2ccccc2[nH]c(=S)n1CCN1CCN(Cc2ccccc2)CC1 0
